Screening results: PubChem, National Center for Advancing Translational Sciences (NCATS)
KDM4E inh – qHTS Assay for Inhibitors of Human Jumonji Domain Containing 2E (JMJD2E); AID 2147, 2009; actives 1.6% (n = 230,000); JMJD2E catalytic domain, FDH-coupled NADH fluorescence (FDH is formaldehyde dehydrogenase); Potency, µM (titrated, usually from 57.1 µM), usual class: inhibitors; active = well fitted inhibition curve with a large enough effect, not every such curve was filed as active; inconclusive = small, poorly fitted or top-dose-only effect, or another doubt; inactive = no such curve, though single readings can be large or run the other way; note: nearly all actives have a fitted effect of over 50% in size
CBFb RUNX1 block – qHTS Assay for Compounds Blocking the Interaction Between CBF-beta and RUNX1 for the Treatment of Acute Myeloid Leukemia | Potency, µM (doses to about 59.8 µM), usual class: inhibitors | AlphaScreen CBFb-His/RUNX1-biotin binding, biochemical | Runt-related transcription factor 1 (Homo sapiens) + Core-binding factor subunit beta … | 230,000 tested, under 10 active
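Compounds were screened at multiple concentrations against a preformed CBF-beta(His)/RUNX1(biotin) complex (30 nM of each) for 15 min at room temperature, followed by 90 min with nickel and streptavidin beads and AlphaScreen reading.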
HTT aggregate – qHTS Multiplex Assay to Identify Dual Action Probes in a Cell Model of Huntington: Aggregate Formation (GFP). PC12 HttQ103-GFP aggregates, Acumen cytometry, 40 h. actives 1.1% (n = 220,000). Potency, µM (series often up to 46.1 µM), actives largely listed as inhibitors; note: nearly all actives have a fitted effect of over 60% in size
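Multiplexed with ATP-based cell death, this channel scores GFP aggregates in PC12 cells expressing inducible HTTex1-Q103-GFP. Induction used 100 nM tebufenozide; compounds were tested in concentration series.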
HTT cytoprotect – qHTS Multiplex Assay to Identify Dual Action Probes in a Cell Model of Huntington: Cytoprotection (ATP) | PC12 HTT-Q103 induced, cytoprotection, ATP luminescence, 40 h | Potency, µM (doses to about 56.4 µM), most hits filed as activators | actives 0.14% (n = 230,000); note: nearly all actives have a fitted effect of over 45% in size
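Compounds were screened for protection of PC12 cells against cell death after tebufenozide induction (100 nM final) of mutant Huntingtin exon 1 (Q103) fused to GFP.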
HPGD block – qHTS Assay for Inhibitors of HPGD (15-Hydroxyprostaglandin Dehydrogenase) | 15-hydroxyprostaglandin dehydrogenase [NAD(+)] (Homo sapiens), P15428 | purified HPGD, NADH fluorescence kinetic, PGE2 substrate | Potency, µM, hits mostly inhibitors | actives 4.3% (n = 150,000); active = well fitted inhibition curve with a large enough effect, not every such curve was filed as active; inconclusive = small, poorly fitted or top-dose-only effect, or another doubt; inactive = no such curve, though single readings can be large or run the other way
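NADH formation kinetics: reaction with 30 uM PGE2 and 1 mM NAD+ (final), 20 nM enzyme, Tris-HCl pH 8 with Tween 20, after 15 min compound preincubation at room temperature. Fluorescence change, last versus first of five reads.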
ALDH1A1 block – qHTS Assay for Inhibitors of Aldehyde Dehydrogenase 1 (ALDH1A1) | Aldehyde dehydrogenase 1A1 (Homo sapiens), P00352 | Purified ALDH1A1, NADH fluorescence, propionaldehyde substrate | Potency, µM (top dose mostly 75.3 µM), most hits filed as inhibitors | actives 7.3% (n = 220,000); active = well fitted inhibition curve with a large enough effect, not every such curve was filed as active; inconclusive = small, poorly fitted or top-dose-only effect, or another doubt; inactive = no such curve, though single readings can be large or run the other way
Target sequence (P00352 whole entry, looked up): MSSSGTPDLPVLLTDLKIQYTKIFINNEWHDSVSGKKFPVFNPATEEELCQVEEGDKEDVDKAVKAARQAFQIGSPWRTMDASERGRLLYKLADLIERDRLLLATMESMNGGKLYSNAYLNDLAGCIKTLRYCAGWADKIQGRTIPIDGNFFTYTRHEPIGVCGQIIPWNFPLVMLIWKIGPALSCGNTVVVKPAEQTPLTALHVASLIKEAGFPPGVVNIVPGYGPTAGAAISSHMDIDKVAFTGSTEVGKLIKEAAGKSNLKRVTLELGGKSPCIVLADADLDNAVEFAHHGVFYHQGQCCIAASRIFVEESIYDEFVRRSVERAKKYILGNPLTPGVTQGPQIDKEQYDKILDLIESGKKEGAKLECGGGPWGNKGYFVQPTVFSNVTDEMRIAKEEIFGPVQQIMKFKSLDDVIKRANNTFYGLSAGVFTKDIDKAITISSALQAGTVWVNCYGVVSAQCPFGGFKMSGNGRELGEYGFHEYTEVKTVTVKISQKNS
A number is an active result; i = inactive; ? = inconclusive; nt = no result given; [ ] = remark or other dose. An excerpt weighted towards active compounds, which were near 9.8% of everything screened. Unless noted, calls come from the whole dose curve; as a rule, active = well fitted curve in the direction sought with a large enough effect; inconclusive = small, poorly fitted or top-dose-only effect, or another doubt; inactive = no such curve, though single readings can be large; an effect the other way counts as inactive or inconclusive.

SMILES | KDM4E inh | CBFb RUNX1 block | HTT aggregate | HTT cytoprotect | HPGD block | ALDH1A1 block
CCN(CC)C(=S)SCC(=O)NC12CC3CC(CC(C3)C1)C2 | i | i | ? | i[10 µM] | 14.1µM | 4.47µM
Nc1c(C(=O)Nc2ccccc2)sc2nc3c(c(-c4ccco4)c12)CCC3 | i | i | i | nt | i | i
O=C(NC1CC1)c1cc(F)c(F)cc1Cl | i | i | i | i | 22µM | i
CC(C)(C)c1ccc(S(=O)(=O)N2CCN(c3ncccn3)CC2)cc1 | i | i | i | i[10 µM] | nt | i
O=C(Nc1ccccc1)N1CCCC(CNS(=O)(=O)Cc2ccccc2)C1 (stereo not given) | i | i | i[9.22 µM] | i[10 µM] | nt | i
CN(Cc1ccco1)c1ccnc(-c2cccnc2)n1 | nt | nt | nt | i | nt | ?
O=C(Nc1ccc(S(=O)(=O)Nc2nccs2)cc1)C1=NN(c2ccccc2)C(=O)CC1 | ? | i | i[9.22 µM] | i[10 µM] | nt | i
CCOC(=O)C1CCN(Cc2nc3ccc([N+](=O)[O-])cc3c(=O)n2-c2ccc(OC)cc2OC)CC1 | i | i | i | i | nt | 20µM
CN(C(=O)c1ccc(C#N)cc1)c1nnc(-c2cnccn2)s1 | i | i | i[9.22 µM] | i[10 µM] | nt | nt
CC(C)(C)c1ccc(C2CC2C(=O)N/N=C\c2ccc[nH]2)cc1 (stereo not given) | i | ? | 2.51µM | i[10 µM] | nt | i
Cc1cccc(-n2c(-c3csc4ccccc34)n[nH]c2=S)c1 | i | i | i | nt | 14µM | ?
Oc1ccc(Cl)cc1CNc1ccc(Br)cn1 | i | ? | ? | ? | 14µM | i
O=C(Oc1ccc(N(Cc2cccs2)C2=NS(=O)(=O)c3ccccc32)cc1)c1ccc(Cl)cc1 | ? | i | ? | i[10 µM] | i | 22µM
COc1ccc(NC(=O)CSc2ccccn2)cc1OC | i | i | i | i | i | i
Cc1ccc(NC(=O)CCC(=O)N/N=C/c2cccs2)cc1 | i | i | i | i | nt | i
COc1ccc(/C(N)=N/OC(=O)Cc2ccc(OC)c(OC)c2)cc1 | i | i | ? | i | nt | 7.9µM
O=C(O)c1ccc(/C=N/NC(=S)NCCN2CCOCC2)cc1 | i | i | i | i | nt | i
O=C(O)[C@@H]1CS[C@@]2(CCCN(Cc3ccccc3)C2)N1 | nt | nt | nt | i[10 µM] | i | i[13.5 µM]
CCC(=O)Nc1c(OC(=O)CC)ccc2c(C)cc(=O)oc12 | 3.98µM | i | ? | i[10 µM] | ? | ?
NNC(=O)CSc1nnnn1-c1ccccc1 | i | i | i[9.22 µM] | i[10 µM] | nt | nt
COc1ccc(CCNC(=O)COC(=O)Cn2cnc3ccccc3c2=O)cc1 | i | i | i[9.22 µM] | i[10 µM] | nt | nt
COc1ccc(OC)c(CCNC(=O)CSc2ccsc2[N+](=O)[O-])c1 | i | i | i[9.22 µM] | i[10 µM] | nt | 12.6µM
O=C(CCSc1ccc(Cl)cc1)Nc1cccnc1 | i | i | nt | nt | nt | i
CS(=O)(=O)Nc1cccc(-c2ccc3ncnc(NCCN4CCOCC4)c3c2)c1 | nt | nt | nt | i | nt | i
O=C(CNC(=O)c1ccc(F)cc1)N/N=C/c1ccc(O)c([N+](=O)[O-])c1 | i | i | ? | i[10 µM] | 25.1µM | ?
SMILES | KDM4E inh | CBFb RUNX1 block | HTT aggregate | HTT cytoprotect | HPGD block | ALDH1A1 block
CCN(CC)S(=O)(=O)c1ccc(/C=C/C(=O)OCC(=O)N(C(C)C)C(C)C)cc1 | i | i | i | i[10 µM] | nt | i
CCCc1cc(=O)[nH]c(SCCN2C(=O)c3ccccc3C2=O)n1 | i | i | i | i[10 µM] | nt | i
O=C(Nc1ccc2c(c1)OC1(CCCC1)O2)C1CC1 | i | i | i | i | i | i
CCC(=O)NC(c1ccc(C)cc1)c1cc([N+](=O)[O-])c2cccnc2c1O (stereo not given) | ? | nt | 7.9µM | i[10 µM] | i | i
Cc1cccc(C)c1-n1cccc1/C=C1\SC(=S)N(c2cccc(C(=O)O)c2)C1=O | i | i | i | i | nt | ?
CCc1onc(C)c1C(=O)O | i | i | i | i | nt | i
CC(C)CN(C#N)c1nc(N2CCOCC2)nc(N2CCOCC2)n1 | i | i | ? | i | i | 7.9µM
CN1CCN(C(=O)CCCOc2cc(=O)n(C)c3ccccc23)CC1 | i | i | i | i | i | i
O=[N+]([O-])c1ccc(-c2nc(C(Cl)Cl)c3ccccc3n2)cc1 | i | i | 1.8µM | i[10 µM] | nt | nt
Brc1ccc2c(c1)OCCOCCOc1cc(Br)ccc1OCCOCCOCCO2 | i | i | 25µM | i[10 µM] | i | i
O=C(NOC(=O)c1ccccc1)c1ccccc1 | i | i | i[9.22 µM] | i[10 µM] | nt | 20µM
CCN(CC(=O)Nc1c(C(=O)OC)[nH]c2ccc(C)cc12)c1ccc2c(c1)OCO2 | i | i | ? | i | nt | 14µM
Cc1ccc(N(CC(=O)NCc2ccco2)S(=O)(=O)c2ccccc2)cc1 | i | i | i | i | i | ?
COc1cccc(C(O)c2cnc(C(C)C)n2C)c1 (stereo not given) | i | i | i[9.22 µM] | i[10 µM] | nt | nt
O=C(N/N=C/c1ccncc1)c1cccc(S(=O)(=O)Nc2ccc(Cl)cc2)c1 | 3.55µM | ? | i[9.22 µM] | i[10 µM] | nt | nt
N#Cc1c(NC(=O)C2CC(c3ccccc3O)=NO2)sc2c1CCC2 (stereo not given) | i | i | i | i[10 µM] | 25µM | 11µM
COc1ccc(/C=C2\N=C(c3ccccc3Cl)NC2=O)cc1 | i | i | i[9.22 µM] | i[10 µM] | nt | nt
NC(=O)C1(N2CCCCC2)CCN(C(=O)CCCn2c(=O)[nH]c3ccsc3c2=O)CC1 | i | i | i | i | i | i
Cc1ccc(N(CC(=O)N/N=C/c2cc(C)n(-c3ccccc3C)c2C)S(C)(=O)=O)cc1 | ? | i | i | i[10 µM] | i | 25.1µM
O=[N+]([O-])/C=C/c1cn(Cc2ccccc2)c2ccccc12 | i | i | ? | i | i | 16µM
